Assay outcomes (PubChem)
Sampled rows, rich in hits. Any-hit rate of the full collection: about 10%.
SW480 rerep – induces DNA re-replication in SW480 colon adenocarcinoma cells | actives 1.8% (n = 340,000) | Potency, µM (series often up to 46.1 µM), usual class: activators | SW480 DNA re-replication, Hoechst DNA content imaging, 48 h; further: nearly all actives have a fitted effect of over 55% in size
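Readout is total intensity of Hoechst-stained nuclei, excited at 405 nm and collected at 500-530 nm. Compound treatment lasted 48 hr at 37 C in 5% CO2 before staining.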
Gal4-VP16 FLuc – counter-screen for ROR gamma inhibitors: Gal4-VP16 reporter; Drosophila S2 Gal4-VP16 UAS-luciferase, luminescence, 20 h; Potency, µM (top dose mostly 53.6 µM), hits mostly inhibitors; actives 3.5% (n = 310,000); AID 2546;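 further: Gal4-VP16 expression switched on by copper sulfate through the metallothionein promoter; nearly all actives have a fitted effect of over 50% in size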
KB-3-1 tox – KB-3-1 parental cell cytotoxicity | KB-3-1 viability, CellTiter-Glo ATP luminescence, 72 h | Potency, µM (doses to about 46.1 µM), most hits filed as cytotoxic | actives 1.4% (n = 400,000) | AID 1347075; further: nearly all actives have a fitted effect of over 60% in size
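Cells are dispensed, compounds pinned in, plates held at 37 °C for 72 h, then CellTiter-Glo is added and luminescence read after 10 minutes. Cell line: parental KB-3-1 in phenol-red-free DMEM, 10% FBS.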
KB-V1 MDR tox – KB-V1 MDR subline cytotoxicity; KB-V1 MDR cells viability, CellTiter-Glo, 72 h; Potency, µM (series often up to 46.1 µM), hits mostly cytotoxic; actives 3.4% (n = 400,000); AID 1347076; further: nearly all actives have a fitted effect of over 60% in size
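Cytotoxicity via CellTiter-Glo luminescence after 72 h compound exposure at 37 degrees C. Cells: drug-selected KB-V1 line, DMEM phenol-red free plus 10% FBS. Compounds tested at multiple concentrations; normalized data fitted to concentration-effect curves.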
RORg inh – inhibitors of mouse ROR gamma transcriptional activity | P51450 | Drosophila S2 Gal4-RORgamma UAS-luciferase reporter, 20 h | Potency, µM (top dose mostly 53.6 µM), hits mostly inhibitors | actives 5.4% (n = 310,000) | AID 2551; further: nearly all actives have a fitted effect of over 60% in size
Target sequence (P51450 whole entry, looked up, the tested form may be a part): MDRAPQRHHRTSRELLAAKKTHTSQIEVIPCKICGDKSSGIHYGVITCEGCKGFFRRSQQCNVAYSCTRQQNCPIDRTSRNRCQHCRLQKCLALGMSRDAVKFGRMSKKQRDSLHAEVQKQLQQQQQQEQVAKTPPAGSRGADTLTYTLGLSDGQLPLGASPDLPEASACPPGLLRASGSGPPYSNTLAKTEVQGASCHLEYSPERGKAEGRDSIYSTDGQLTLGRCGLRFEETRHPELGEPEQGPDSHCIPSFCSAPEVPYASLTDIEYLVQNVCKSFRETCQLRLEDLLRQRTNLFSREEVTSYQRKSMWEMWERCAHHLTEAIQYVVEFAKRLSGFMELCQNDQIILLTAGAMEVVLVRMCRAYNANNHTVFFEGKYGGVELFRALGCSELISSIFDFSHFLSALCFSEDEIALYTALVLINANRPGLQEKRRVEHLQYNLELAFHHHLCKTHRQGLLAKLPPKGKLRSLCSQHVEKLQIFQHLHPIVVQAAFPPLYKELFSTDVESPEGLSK
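Luminescence from a UAS-regulated Photinus luciferase reporter in stably transfected Drosophila Schneider cells is measured; decreased signal marks ROR gamma inhibition. Fusion expression is induced by 700 uM copper sulfate for 20 hr.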
MCF10A rereplic – inducers of DNA re-replication in MCF 10A breast cells; MCF 10A DNA re-replication, Hoechst nuclear intensity, 48 h; Potency, µM (top dose mostly 46.1 µM), hits mostly activators; actives 2.9% (n = 350,000); AID 624296; further: nearly all actives have a fitted effect of over 50% in size
Numbers stand for hits; n = inactive; u = inconclusive; x = no result shown; [ ] = remark or other dose. The call rests on the fitted dose curve; in most records, active means well fitted curve in the direction sought with a large enough effect; inconclusive means small, poorly fitted or top-dose-only effect, or another doubt; inactive means no such curve, though single readings can be large; an effect the other way counts as inactive or inconclusive.

SMILES	SW480 rerep	Gal4-VP16 FLuc	KB-3-1 tox	KB-V1 MDR tox	RORg inh	MCF10A rereplic
Cc1ccc(CN(CC2CCCO2)C(=O)CN2C(=O)C(C(C)C)Oc3ccccc32)o1 (stereo not drawn)	u	n	n	n	n[10 µM]	n
CCOC(=O)CSC1=NC(=O)/C(=C\c2ccc(OC(C)=O)cc2)S1	u	n	u	u	n	2.6µM
CC(=O)c1sc(-c2ccccc2)cc1NS(=O)(=O)c1ccccc1	n	n	n	n	n	n
CS(=O)(=O)Nc1ccc(-c2cnc3cccnn23)cc1	x	x	n	u	x	x
C[C@H]1[C@H](C)CC[C@]2(C(=O)O)CC[C@]3(C)C(=CC[C@@H]4[C@@]5(C)C[C@@H](O)[C@H](O)C(C)(C)[C@@H]5CC[C@]43C)[C@H]12	n	u	n	n	10µM	u
CCOC(=O)C1=NO[C@@]2(C=C(Br)C3(OCCCO3)[C@H]3O[C@H]32)C1	x	n[10 µM]	x	x	n[10 µM]	x
O=C(NCC(c1ccco1)N1CCCC1)c1cn(-c2ccccc2)nc1-c1ccc(F)cc1 (stereo not drawn)	u	x	n	n	x	21µM
Cc1ccc(-c2ccnc(N3CCC(C(N)=O)CC3)n2)cc1	x	x	n	n	x	x
O=C(O)COc1ccccc1C(Nc1cccnc1)c1cc(Cl)c2cccnc2c1O (stereo not drawn)	n	n	n	n	n	9.2µM
CN(C)CCNC(=O)/C(=C/c1ccc(-c2ccc(Cl)cc2Cl)o1)NC(=O)c1ccccc1	u	u	u	u	u	7.3µM
CCC1CCCCN1CCN1C(=O)C2C(C(=O)Nc3ccc(OC)cc3)C3C=CC2(O3)C1C(=O)NC1CCCCC1 (stereo not drawn)	n	n	n	n	n	9.2µM
CCOC(=O)[C@]12CCC=C1N(Cc1ccc(Cl)cc1Cl)C(=O)[C@H](CC(=O)N1CCOCC1)C2	x	x	n	n	x	x
Cc1ccc2nc(NC(=O)c3ccc(S(=O)(=O)N4CCCc5ccccc54)cc3)sc2c1	u	n	n	n	u	16µM
Cc1noc(C)c1COc1cccc(C(=O)Nc2ccc(Br)cc2F)c1	14.6µM	x	6.51µM	2.91µM	x	5.8µM
O=C1CC(c2ccccc2)Cc2nc(N3CCc4ccccc4C3)ncc21 (stereo not drawn)	n	n	n	n	n	u
CCCCn1c(O)c(N=Nc2ccccc2O)c2ccccc21	u	x	n	n	x	n
CCCc1n[nH]c2c1/C(=N/O)CC(c1ccccc1)C2 (stereo not drawn)	n	n	26µM	u	u	n
COc1ccc(NC(=O)Cn2c(=O)cc(C)c3c(C)nn(C)c32)cc1	x	x	n	n	x	x
COc1ccc(NC(=S)NC(=NS(=O)(=O)c2ccc(Cl)cc2)c2ccccc2)cc1	u	x	20.6µM	n	x	u
CCc1nc2ccc(C(=O)NCC3CCCCC3)cn2c1N(C)Cc1nccs1	x	x	n	n	x	x
CN1C(=O)[C@@](O)(c2cn(C)c3ccccc23)c2cc(Br)ccc21	x	x	n	n	x	x
Cc1nn(-c2ccccc2)c2nc(N)c(C#N)c(-c3ccc(F)cc3)c12	n	n	n	n	n	16.4µM
Cc1csc(NC(=O)CCc2ccc(S(=O)(=O)N3CCOCC3)cc2)n1	n	n	n	23µM	n	u
O=c1cc(-c2cccs2)oc2ccc(Cl)cc12	n	n	n	u	n	n
O=C(CSC1CS(=O)(=O)c2cc([N+](=O)[O-])ccc21)NNC(=O)c1ccccc1 (stereo not drawn)	9.2µM	n	n	n	n	u
CCn1c(SCC(=O)Nc2cc(C(C)(C)C)nn2-c2ccccc2)nnc1-c1cccs1	u	u	n	u	n	n
C=Cc1ccc(CSc2nc(-c3ccc(Cl)cc3)nc3c2Cc2c(CO)cnc(C)c2O3)cc1	x	x	n	n	x	x
O=C(NCCC1=CCCCC1)C1CCCN(S(=O)(=O)c2ccccc2)C1 (stereo not drawn)	n	n	n	9.2µM	n	u
